# Screen size: about 96,000 compounds; about 20,000 (21%) were called active.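 The calls were made as follows: active = CYP2C19 inhibition above a set limit at 5 µM in the primary screen (cut at about 50% in these data); inactive = the rest.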 Only a sample is shown.
# Molecular target: Cytochrome P450 2C19 (Homo sapiens) (UniProt P33261)
# Experiment: blockers of cytochrome P450 2C19 activity – biochemical, luminescence, ADME assay, primary screen (AID 778);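 also: plate controls were negative control wells for no effect and 2.5 mM tranylcypromine positive control for full effect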
# Details: CYP2C19 Supersomes, luciferin-H EGE luminescence, 30 min; at 5 µM; active compounds read high
# Chain of Cytochrome P450 2C19 (Homo sapiens) (P33261 whole entry, looked up): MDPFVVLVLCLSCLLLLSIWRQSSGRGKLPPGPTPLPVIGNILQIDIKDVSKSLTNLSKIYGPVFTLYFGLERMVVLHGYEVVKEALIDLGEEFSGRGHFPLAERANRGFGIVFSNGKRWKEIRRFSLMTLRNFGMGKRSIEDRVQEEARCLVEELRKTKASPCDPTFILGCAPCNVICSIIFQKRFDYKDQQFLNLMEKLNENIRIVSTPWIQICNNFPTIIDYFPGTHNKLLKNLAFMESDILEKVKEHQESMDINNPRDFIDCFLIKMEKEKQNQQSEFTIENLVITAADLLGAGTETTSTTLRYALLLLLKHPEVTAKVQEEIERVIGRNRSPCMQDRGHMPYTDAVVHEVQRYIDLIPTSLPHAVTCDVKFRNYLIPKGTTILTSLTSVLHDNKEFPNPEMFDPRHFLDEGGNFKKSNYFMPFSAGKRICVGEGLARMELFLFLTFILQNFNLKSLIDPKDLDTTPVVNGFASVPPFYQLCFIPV
row,Compound,inhibition
1,COC(=O)c1ccc(OC(=O)c2nn(C)cc2Cl)c(OC)c1,67.9% (active)
2,CCOC(=O)C1C(=O)C=C(c2ccc(OC)cc2)CC1c1ccco1 (centres undefined),28.1% (inactive)
3,CCCCN1C(=O)CC(N2CCOCC2)C1=O (centres undefined),-0.3% (inactive)
4,CCNC(=O)N1CCNC(=O)C1CC(=O)Nc1ccc(C(=O)OCC)cc1 (centres undefined),3.6% (inactive)
5,CCCOc1cc(C)c(S(=O)(=O)n2nnc3ccccc32)cc1C,-9.4% (inactive)
6,Cc1ccc(C(c2sc3nc(C)nn3c2O)N2CCN(c3ccccc3)CC2)cc1 (centres undefined),33.7% (inactive)
7,COc1ccc(NC(=O)C(CC(C)C)NS(=O)(=O)c2ccc3c(c2)CCN3C(C)=O)cc1OC (centres undefined),31.2% (inactive)
8,CCCC(C(=O)N1CCOCC1)N1C(=O)C2C3C=CC(C3)C2C1=O (centres undefined),-3.8% (inactive)
9,CCCCCCOc1ccc(OC(=O)c2cccnc2)cc1,20.8% (inactive)
10,Cc1cc(C(=O)OCC(=O)NCc2ccco2)c(C)n1-c1ccccc1,71.8% (active)
11,CC(=O)c1ccc2c(c1)c1ccccc1n2CC(C)C,16.4% (inactive)
12,COc1ccc(-c2noc(-c3ccc(C)cc3)n2)cc1,6.2% (inactive)
13,Cn1c(=O)n(C)c2cc(S(=O)(=O)N3CCCc4ccccc43)ccc21,98.7% (active)
14,COc1ccccc1C(=O)Oc1ccc(N2C(=O)CCC2=O)cc1,-7.5% (inactive)
15,CN(C)S(=O)(=O)c1ccc(N2CCCC2)c(C(=O)NCc2ccccc2)c1,62.4% (active)
16,Cc1noc(C)c1CSCC(=O)Nc1nc2ccc(Oc3ccccc3)cc2s1,40.8% (inactive)
17,CCOC(=O)CCc1c(C)c2ccc(OCc3nn[nH]n3)c(C)c2oc1=O,0% (inactive)
18,Cc1ccc(N)cc1-n1c(C)ccc1C,23.2% (inactive)
19,O=C(NC(=O)c1ccccc1)NC(=O)c1ccccc1,21.7% (inactive)
20,CCOC(=O)N1CCN(CC(=O)c2c(C)[nH]c3ccccc23)CC1,88% (active)
21,Cc1nnc(SCC(=O)N2CCc3ccccc32)n1-c1ccccc1,3.9% (inactive)
22,COc1ccc(-n2c(C)nc3c(cnn3-c3ccccc3)c2=O)cc1,14.9% (inactive)

row,Compound,inhibition
1,CCCC(C(=O)n1nc(C)cc1C)C(NS(=O)(=O)c1ccc(C)cc1)c1ccccc1 (centres undefined),43.5% (inactive)
2,CCNS(=O)(=O)c1ccc(NC(=O)Nc2cccc(OC)c2)cc1,25.1% (inactive)
3,COc1ccc(C(=O)c2oc3ccc(Br)cc3c2NC(C)=O)cc1,-4% (inactive)
4,O=C(NCc1ccccn1)c1c(O)c2c([nH]c1=O)CCCC2,11.7% (inactive)
5,O/N=C(\c1ccc2c(c1)OCCO2)C1CCCCC1,49.8% (inactive)
6,CC(=O)N1CCN(C(=O)Nc2cccc(C(F)(F)F)c2)CC1,8.1% (inactive)
7,CCOc1ccc2cc(C#N)c(SCC(=O)OC)nc2c1,4.1% (inactive)
8,O=C(OC(C(=O)NC1CCCC1)c1ccc(F)cc1)c1ccno1 (centres undefined),8.1% (inactive)
9,CCCCNC(=S)NNC(=O)c1cc(C)on1,26.1% (inactive)
10,CC1(C)N=C(c2ccccn2)C(C)(C)N1O,29.9% (inactive)
11,O=C(Nc1ccccc1C(F)(F)F)c1cc(-c2ccc(O)cc2)on1,6.8% (inactive)
12,CCN(CC)C(=O)CN(c1cccc(OC)c1)S(=O)(=O)c1ccc(C)cc1,64.9% (active)
13,COc1ccccc1N1CCN(C(=O)c2cc3c(-c4ccc(Cl)cc4)nn(C)c3s2)CC1,74.1% (active)
14,O=c1ccc2cc(S(=O)(=O)N3CCN(c4ccccc4)CC3)ccc2o1,1.3% (inactive)
15,Cc1ccccc1NC(=O)Cc1nnc(SCC(=O)N2CCN(c3ccccc3)CC2)n1C,26.9% (inactive)
16,Cc1nnc(SCC(=O)Nn2cnnc2)s1,4% (inactive)
17,Cc1c(Br)c([N+](=O)[O-])nn1C(C)C(=O)Nc1nccs1 (centres undefined),37.1% (inactive)
18,Cc1cc2c(cc1C)N(C(=O)CN1C(=O)c3ccccc3C1=O)C(C)(C)c1ssc(=S)c1-2,3.4% (inactive)
19,O=C(c1ccco1)N(Cc1nc2ccccc2c(=O)[nH]1)C1CCCC1,7.2% (inactive)
20,O=C(CSc1nc2ccccc2o1)N1c2ccccc2Sc2ccc(Cl)cc21,36.4% (inactive)
21,CSCC[C@H](NC(=O)NCCc1ccc(F)cc1)C(=O)O,72.3% (active)
22,COc1ccc(/C(O)=C2\C(=O)C(=O)N(Cc3ccco3)C2c2ccc(OC)cc2OC)cc1 (centres undefined),3.4% (inactive)

row,Compound,inhibition
1,O=S(=O)(Nc1ccc2nc(-c3ccco3)[nH]c2c1)c1ccccc1,92.4% (active)
2,COc1ccc2c(c1)SC(C)CC2=O (centres undefined),79.6% (active)
3,Cc1c(C#N)c2ncn(CC#N)c(=O)c2n1-c1ccccc1,-12.1% (inactive)
4,CCOC(=O)C1(C(F)(F)F)N=C(N(C)C)OC(N(C)C)=N1,-7.2% (inactive)
5,CCOC(=O)CSc1nnc(CNc2ccc(F)cc2)o1,56.5% (active)
6,S=C(NCCC1=CCCCC1)Nc1ccccc1,46.9% (inactive)
7,COc1ccc(-n2nnnc2SCC(=O)c2ccc(OC)c(OC)c2)cc1,66.5% (active)
8,Oc1c(C=Nc2cccc3nsnc23)ccc2ccccc12,45.4% (inactive)
9,c1coc(-c2nc3nc4ccccc4n3nc2-c2ccco2)c1,-23.4% (inactive)
10,COc1ccc2[nH]cc(/C=C(/C#N)S(=O)(=O)c3ccccc3)c2c1,99.8% (active)
11,Cc1nc2c(-c3ccc(F)cc3)c(C)nn2c(C)c1CCC(=O)NCc1ccco1,41.7% (inactive)
12,COc1ccc(N2C(=O)CCC(C(=O)Nc3ccccn3)C2c2ccc(OC)c(OC)c2)cc1 (centres undefined),28.2% (inactive)
13,N#CCCn1cnc2ccccc21,1.7% (inactive)
14,O=C(CSc1ncccn1)NCCc1ccccc1,80.6% (active)
15,CC(C)(C)n1nnc(CCc2nnn(C(C)(C)C)n2)n1,34.7% (inactive)
16,CCOc1cc2c(cc1OCC)C(C(=O)O)C(c1ccc(OC)c(O)c1)N(C)C2=O (centres undefined),-11.4% (inactive)
17,Fc1ccc(CNc2nc3ccccc3n3nnnc23)cc1,6% (inactive)
18,CCn1c(SCc2ccc(C)cc2)nnc1-c1nn(-c2ccccc2)ccc1=O,-0.8% (inactive)
19,Cc1nc2nc[nH]n2c(=O)c1NC(=O)c1cccc(OCC(C)C)c1,-12.5% (inactive)
20,COC(=O)CNC(=O)c1ccc2c(c1)S(=O)(=O)c1ccccc1C2=O,-4.3% (inactive)

# — PubChem BioAssay AID778 (Sanford-Burnham Center for Chemical Genomics, 2007)
